We go through 94 compounds from PubChem BioAssay AID2156 (Johns Hopkins Ion Channel Center, 2009).

The whole screen tested about 310,000 compounds, of which about 3,400 (1.1%) were called active.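 Rule for the calls: active = fluorescence ratio B-score at most minus 3 library SDs, with starting brightness B-score within 2 library SDs (cut at about -5.5 in these data); inactive = the rest, inconclusive results apart.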 What follows is part of a selection rich in actives, with near analogues and random picks from the rest.

The target in this assay is Potassium voltage-gated channel subfamily KQT member 2 (Rattus norvegicus) (UniProt O88943). Nature of the assay: KCNQ2 channel blockers in CHO-K1 cells – cell-based, FluxOR thallium flux, B-score, primary screen (AID 2156). The settings on record: 20 min, at 10 µM; stronger effect = lower value.
Sequence of Potassium voltage-gated channel subfamily KQT member 2 (Rattus norvegicus) (O88943 whole entry, looked up): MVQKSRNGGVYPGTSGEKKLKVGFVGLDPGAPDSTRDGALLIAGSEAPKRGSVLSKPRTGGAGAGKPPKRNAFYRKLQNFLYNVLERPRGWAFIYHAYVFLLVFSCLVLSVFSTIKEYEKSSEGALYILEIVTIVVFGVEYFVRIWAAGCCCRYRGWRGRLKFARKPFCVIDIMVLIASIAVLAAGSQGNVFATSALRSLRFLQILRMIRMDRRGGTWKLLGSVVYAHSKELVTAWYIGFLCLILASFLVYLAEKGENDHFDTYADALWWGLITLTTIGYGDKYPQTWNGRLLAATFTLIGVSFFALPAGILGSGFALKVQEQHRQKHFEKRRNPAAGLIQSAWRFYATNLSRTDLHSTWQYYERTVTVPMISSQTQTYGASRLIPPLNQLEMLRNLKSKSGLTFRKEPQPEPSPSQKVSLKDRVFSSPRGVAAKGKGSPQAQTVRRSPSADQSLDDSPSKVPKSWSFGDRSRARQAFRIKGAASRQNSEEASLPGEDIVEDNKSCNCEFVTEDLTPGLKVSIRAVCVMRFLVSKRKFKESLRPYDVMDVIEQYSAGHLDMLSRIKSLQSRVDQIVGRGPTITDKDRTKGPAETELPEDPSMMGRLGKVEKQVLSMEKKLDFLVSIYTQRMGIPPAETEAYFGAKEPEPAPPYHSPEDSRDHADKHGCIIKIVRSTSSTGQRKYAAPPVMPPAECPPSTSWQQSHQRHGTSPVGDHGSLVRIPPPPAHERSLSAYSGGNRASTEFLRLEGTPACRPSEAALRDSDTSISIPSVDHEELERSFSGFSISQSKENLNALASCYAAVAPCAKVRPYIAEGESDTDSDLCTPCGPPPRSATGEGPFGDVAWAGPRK
Turning to `CCOc1ccc(NC(=O)COc2ccc(C(=O)NC3CCCc4ccccc43)cc2OC)cc1` (centres undefined), the B-score result was “inactive”.

On to `Cc1cc(OCCCN2CCN(Cc3ccccc3)CC2)ccc1[N+](=O)[O-]`, for which the B-score result is “inactive”. Consider `O=C(NCC1CCCO1)c1cc2c([nH]c3ccccc32)c(-c2ccc(F)cc2)n1` (centres undefined), for which the B-score is -8.97 (active). The result for `O=C(COc1ccccc1Cl)Nc1ccccc1C(=O)NC1CC1` reads “inactive”; that for `COc1ccc(CNS(=O)(=O)c2cc3c4c(c2)CCN4C(=O)CC3)cc1`, -1.56 (inactive); that for `O=C(COC(=O)c1cccs1)Nc1ccccc1Cl`, -0.17 (inactive). To `Cc1ccc(CNS(=O)(=O)CCNC(=O)c2ccccc2)cc1` belongs “inactive”.

As for `FC(F)(F)c1cccc(-c2cc3ccccc3nc2N2CCCC2)c1`, the B-score was -6.95 (active).

Take `COc1ccc(CCNC(=O)C(=O)NCC2CCCN2S(=O)(=O)c2cccs2)cc1OC` (centres undefined): the B-score entry was “inactive”. The result for `CCc1nc(SCC(=O)NNC(=O)c2ccc(C)cc2)c2ccccc2n1` reads -1.77 (inactive); that for `COc1ccc(NC(=O)CN(C)C(=O)/C=C/c2cn(Cc3ccccc3)nc2-c2cccnc2)cc1`, -0.04 (inactive); that for `O=C1[C@H]2[C@@H](c3ccc(F)cc3)N3C(=O)N(c4ccc(C(F)(F)F)cc4)C(=O)[C@@]3(Cc3ccccc3)[C@H]2C(=O)N1C1CCCCC1`, -0.02 (inactive).

For the compound `COc1ccccc1NS(=O)(=O)c1ccc(C(=O)N2CCN(c3ccccc3O)CC2)cc1`, the B-score result is “inactive”.

On to `CCOC(=O)C1=C(NC(=S)NC(=O)c2ccccc2)c2ccccc2CC1(C)C`, for which the B-score is -1.51 (inactive). The result for `Cc1ccc(C)c(-n2cc(CN3CCN(C(=O)c4ncn[nH]4)CC3)c(-c3ccccc3)n2)c1` reads -1.41 (inactive); that for `CC1CCN(C(=O)c2ccc3c(c2)NC(=O)CN3)CC1`, -0.25 (inactive). In the case of `CCN1CCN(c2c(Cl)cccc2NC(=O)c2ccc(Br)o2)CC1`, the B-score is -6.14 (active). On to `COc1ccc(C)cc1NC(=O)C(OC(=O)c1cccc(S(=O)(=O)N(C)c2ccccc2)c1)c1ccccc1` (centres undefined), for which the B-score was -7.07 (active). The result for `O=C(O/N=C(/c1ccccc1)c1ccncc1)c1ccccc1[N+](=O)[O-]` reads -1.04 (inactive); that for `Cc1ccc(S(=O)(=O)N(C)C)cc1NC(=O)C1Cc2ccccc2CN1C(=O)c1ccco1` (centres undefined), -0.13 (inactive); that for `CC(OC(=O)CCCc1c[nH]c2ccccc12)C(=O)Nc1ccc(S(N)(=O)=O)cc1` (centres undefined), -1.39 (inactive). To `Cc1ccccc1NC(=O)C(C)OC(=O)CCC(=O)N(CC(C)C)c1c(N)n(CC(C)C)c(=O)[nH]c1=O` (centres undefined) belongs “inactive”; to `CCN(CC(=O)Nc1ccc(NC(C)=O)cc1)C(=O)C1CC(=O)N(Cc2ccc(C)cc2)C1` (centres undefined), -0.36 (inactive). To `CN(C)CCn1c2c(c(SCC(=O)Nc3ccccc3C(F)(F)F)nc1=O)CCCC2` belongs -0.04 (inactive); to `CC(C)N(C(=O)c1ccc(-c2ccccc2F)cc1)C(C)C`, -1.82 (inactive); to `Cc1cccc(-n2cc(CN3CCN(C(=O)c4ncn[nH]4)CC3)c(-c3cccc(F)c3)n2)c1`, -8.35 (active).

Turning to `O=C(c1ccccc1)c1cc(-c2ccccn2)c(N2CCOCC2)s1`, the B-score is -0.1 (inactive). In the case of `CCOc1ccc2ccccc2c1/C=N/NC(=O)c1c(C)cc(C)[nH]c1=O`, the B-score is -2 (inactive).

Consider `CCOC(=O)N1CCN(C(=O)COc2ccc3oc4c(c3c2)CCCC4)CC1`, for which the B-score entry is “inactive”.

With `CCc1ccccc1NC(=O)/C(=C/c1ccccc1)c1ccccc1`, the B-score was -9.3 (active). The result for `C=CCn1c(SCC(=O)NCC2CCCO2)nc2sc(C)c(C)c2c1=O` (centres undefined) reads “inactive”; that for `CSc1ccccc1NC(=O)C(C)N1C(=O)c2ccccc2S1(=O)=O` (centres undefined), “inactive”. To `CN(C)CCCN1C(=O)CSC1c1ccc([N+](=O)[O-])cc1` (centres undefined) belongs -0.19 (inactive); to `CC12CCC(C(=O)N3CCN(c4ncccn4)CC3)(c3nc4ccccc4nc31)C2(C)C` (centres undefined), -6.6 (active); to `O=C(COc1ccccc1)Nc1ccc(F)cc1`, -1.43 (inactive). To `CCOC(=O)c1sc(=NC(=O)c2ccc(Br)cc2)n(C)c1C` belongs “inactive”; to `CC(=O)N1CCN(C(=O)c2cc(-c3ccc(Cl)s3)nc3ccccc23)CC1`, “inactive”; to `CCOC(=O)N1CCC(N(CCOC)C(=O)Nc2ccc(C)c(C)c2)CC1`, -7.75 (active).

As to `CCOn1c(SC(C)C)nc2ccccc2c1=O`, the B-score is -2.44 (inactive). The result for `COc1ccccc1NC(=O)CSc1nnc(-c2ccoc2C)n1CCc1ccccc1` reads -8.21 (active); that for `COc1ccc(C2=NOC(Cn3nc(C(=O)NCc4ccc5c(c4)OCO5)cc3-c3ccccc3)C2)cc1` (centres undefined), -2.37 (inactive); that for `Cc1nn(C)c(C)c1NS(=O)(=O)c1ccc(OC(F)(F)F)cc1`, “inactive”. Consider `CCN(CC)CCn1c2c(c(SCC(=O)Nc3nc4ccccc4s3)nc1=O)CCCC2`, for which the B-score is -0.49 (inactive). Consider `CCOc1cc(-c2nc3cc(C)ccn3c2NCC2CCCO2)ccc1O` (centres undefined), for which the B-score is -5.56 (active).

As for `O=C(Nc1ccc(OC(F)(F)F)cc1)c1ccc2c(c1)no[n+]2[O-]`, the B-score result is “inactive”. The result for `CCOc1cc(C(C(=O)NCC2CCCO2)N(C(=O)Cn2nnc3ccccc32)c2cccc(OC)c2)ccc1O` (centres undefined) reads “inactive”; that for `Cc1ccc(C(C(=O)NC2CCCC2)N(Cc2ccco2)C(=O)CCC(=O)Nc2ccccn2)cc1` (centres undefined), -1.92 (inactive); that for `O=[N+]([O-])c1ncc(Br)cc1Nc1ccccc1`, -2.54 (inactive).

Regarding `O=C(COC(=O)c1cccc(Cl)c1)Nc1ccc2[nH]c(=O)[nH]c2c1`, the B-score entry is “inactive”. To `CC1CCN(c2ccc(-c3ccc(NC(=O)c4ccco4)cc3)nn2)CC1` belongs “inactive”. To `CCN(CC)c1ccc(S(=O)(=O)N2CCCCC2)cc1NC(=O)C1=COCCO1` belongs -0.93 (inactive); to `Clc1ccccc1CSc1nnc(-c2ccco2)c(-c2ccco2)n1`, -9.12 (active); to `Cc1ccc(C)c(OCCC(=O)OCC(=O)NC(=O)NCc2ccccc2)c1`, “inactive”. For the compound `CCc1ccc2ncc(C(=O)c3ccccc3)c(N3CCOCC3)c2c1`, the B-score was -9.81 (active). To `COc1cccc(NC(=O)CSc2nccn(-c3ccc4c(c3)OCCO4)c2=O)c1` belongs -2.03 (inactive); to `N#Cc1c(NC(=O)CCCN2C(=O)c3ccccc3C2=O)oc(-c2ccccc2)c1-c1ccccc1`, -1.14 (inactive).

Turning to `CCN(C(=O)COC(=O)c1sccc1C)c1c(N)n(Cc2ccccc2)c(=O)[nH]c1=O`, the B-score result was “inactive”. The result for `COc1ccc(-c2cnc(SCCNC(=O)c3ccc4c(c3)OCO4)[nH]2)cc1` reads “inactive”; that for `O=C(Cc1ccc(S(=O)(=O)N2CCOCC2)s1)N1CCN(c2ccc(C(F)(F)F)cc2[N+](=O)[O-])CC1`, “inactive”.

Regarding `CCOc1cc(/C=N/NC(=O)c2cccc(S(=O)(=O)N3CCOCC3)c2)ccc1OCC(=O)N(C)C`, the B-score is -0.36 (inactive).

On to `O=C(c1cncc(Br)c1)N1CCN(c2ccc([N+](=O)[O-])cc2)CC1`, for which the B-score is -4.15 (inactive). The result for `COc1cc(Cl)ccc1OCc1cc(C(=O)N2CC[C@@H]3CCCC[C@H]3C2)no1` reads -3.02 (inactive). In the case of `O=C(NN1CCOCC1)c1cccc(F)c1`, the B-score result was “inactive”.

For the compound `COc1ccccc1CNC(=O)CSc1nc(=O)n(Cc2ccncc2)c2c1CCC2`, the B-score is -0.12 (inactive).

Take `COc1ccccc1NC(=O)C(C)OC(=O)c1ccc(-n2cnnn2)cc1` (centres undefined): the B-score entry was “inactive”. To `Cc1c(CN2CC[C@@H](N3CCN(c4ccccn4)CC3)[C@H](O)C2)[nH]c2ccc(F)cc12` belongs -0.01 (inactive). The result for `COc1ccc(C(CNC(=O)COc2ccc([N+](=O)[O-])cc2)N2CCCCC2)cc1` (centres undefined) reads -0.69 (inactive).

Take `CC1(C)O[C@@H]2CC3C4C[C@H](F)C5=CC(=O)C=CC5(C)C4C(O)CC3(C)[C@]2(C(=O)CO)O1` (some centres undefined): the B-score entry was “inactive”. With `Cc1cccc(N2CCN(C(c3ccccc3)c3nnnn3CC3CCCO3)CC2)c1C` (centres undefined), the B-score is -1.18 (inactive). With `CC(=O)Nc1ccc(Nc2c3ccccc3nc3ccccc23)cc1`, the B-score result was “inactive”. As for `CCN(CC)S(=O)(=O)c1ccc(N2CCOCC2)c(C(=O)O)c1`, the B-score result was “inactive”. The result for `COc1ccc(CNC(=O)CNC(=O)c2sc3ccccc3c2Cl)cc1OC` reads “inactive”; that for `CCCCn1c(N)c(N(CCOC)C(=O)CSCC(=O)Nc2cccc(C)c2)c(=O)[nH]c1=O`, “inactive”. The result for `Cc1ccccc1OCc1nnc(SCC(=O)N2c3ccccc3Sc3ccc(Cl)cc32)o1` reads -7.73 (active); that for `COc1ccccc1NC(=O)CSc1nnc(C)n1CC1CCCO1` (centres undefined), “inactive”; that for `CC1(c2ccccc2)CC(C)(C)N(C(=O)c2cc([N+](=O)[O-])cc([N+](=O)[O-])c2)c2ccccc21` (centres undefined), -1.63 (inactive). To `COC(=O)c1ccc(N2CCOCC2)c(NC(=O)c2ccc(Br)o2)c1` belongs “inactive”; to `COCCNC(=O)COc1ccc(N(C)S(=O)(=O)c2ccc3ccccc3c2)cc1`, “inactive”; to `O=C(COC(=O)Cc1c[nH]c2ccccc12)NCCc1ccccc1`, -0.71 (inactive). Turning to `CN(N)c1nc(N2CCCC2)nc(N2CCCC2)n1`, the B-score is -0.33 (inactive).

Take `CC(C)(C)[C@H]1C=C(C(=O)NCc2ccccc2)O[C@@H](OCc2ccc(CO)cc2)C1`: the B-score is -1.3 (inactive). The result for `c1cnc(N2CCN(c3ccc4ccccc4n3)CC2)nc1` reads -0.22 (inactive); that for `COc1cc(C(=O)Nc2oc(-c3ccccc3)c(-c3ccccc3)c2C#N)cc(OC)c1OC`, -6.31 (active). The result for `COc1ccc(-c2csc3ncnc(N4CCN(S(=O)(=O)c5cccc(F)c5)CC4)c23)cc1` reads -2.13 (inactive); that for `C=CCOc1ccc(/C=C/C(=O)OCC(=O)NCC2CCCO2)cc1` (centres undefined), “inactive”; that for `CN1CCN(C2Cc3ccc(Cl)cc3Sc3ccc(F)cc32)CC1` (centres undefined), -4.84 (inactive). The result for `Cc1cc(C(=O)NC2CCCc3c2cnn3-c2cccc(C)c2C)c(C)o1` (centres undefined) reads -2.79 (inactive).

For `O=C(NCc1ccccc1)C1=C[C@@H](c2ccc(C(F)(F)F)cc2)C[C@@H](OCc2ccc(CO)cc2)O1`, the B-score is -7.51 (active). `CSc1ccc(S(=O)(=O)NCC(=O)OCC(=O)NC2(C#N)CCCCC2)cc1[N+](=O)[O-]`: the B-score result was “inactive”. The result for `O=C(Cc1ccccc1)n1nc(-c2ccccc2)nc1NCc1ccco1` reads -5.57 (active). To `CCCCn1c(N)c(N(CC(C)C)C(=O)c2ccc(Br)o2)c(=O)[nH]c1=O` belongs “inactive”.

Turning to `CN(Cc1ccccc1F)C(=O)C(Cc1ccccc1)NC(=O)c1ccccc1` (centres undefined), the B-score was -7.91 (active). To `CC(=O)n1cc([C@H]2C=C(C(=O)N3CCOCC3)O[C@@H](OCc3ccc(CO)cc3)C2)c2ccccc21` belongs -4.18 (inactive); to `CCCN(CC(=O)Nc1ccccc1OC)C(=O)CCC(=O)c1ccc(F)cc1`, -1.98 (inactive).
